# Source: PubChem BioAssay (EPA / NIEHS)
# The source made the active and inactive calls. Rule for the calls: active = hit-call score of the fitted dose curve at least 0.9, where 1 is the maximum; inactive = score below 0.9.
# Assay: ATG_Ets_CIS: Attagene CIS-FACTORIAL HepG2 Assay for human Erythroblast Transformation Specific (ETS) (AID 2282941)
# Settings: HepG2 ETS cis-reporter transcription, actives raise or lower the signal
# Procedure: ATG_CIS is a cell-based, multiplexed-readout assay that uses HepG2, a human liver cell line, with measurements taken at 24 hours after chemical dosing in a 24-well plate.ATG_Ets_CIS is one of 52 assay component(s) measured or calculated from the ATG_CIS assay. It is designed to make measurements of mRNA induction, a form of inducible reporter, as detected with fluorescence intensity signals by Reverse transcription polymerase chain reaction (RT-PCR) and Capillary electrophoresis technology.Data from the assay component ATG_Ets_CIS was analyzed into 1 assay endpoint. This assay endpoint, ATG_Ets_CIS, was analyzed with bidirectional fitting relative to DMSO as the negative control and baseline of activity. Using a type of inducible reporter, measures of mRNA for gain or loss-of-signal activity can be used to understand the reporter gene at the transcription factor-level as they relate to the gene ETS1. Furthermore, this assay endpoint can be referred to as a primary readout, because this assay has produced multiple assay endpoints where this one serves a reporter gene function. To generalize the intended target to other relatable targets, this assay endpoint is annotated to the dna binding intended target family, where the subfamily is winged helix-turn-helix.
# Human liver HepG2 cells are transiently transfected with multiple reporter transcription units (MRTUs) in 6-well plates using FuGene 6 reagent (Roche; 3 ml FuGene/1 mg DNA). The MRTU constructs are regulated by a cis-regulating element (promoter). […] A major difference between the CIS and TRANS system is that in CIS activities of endogenous TFs are measured, whereas the TRANS assay evaluates changes in activities of exogenous, chimeric NR-Gal4 proteins. […] At the end of 24 hour incubation, total RNA was isolated using TriZol reagent (Invitrogen). The isolated RNA is then reverse-transcribed using oligo(dT) primer and Mo-MLV reverse transcriptase (Invitrogen) with DNAse I (Ambion) treatment for 30 min. The one-tenth of the produced cDNA was amplified by PCR using Taq DNA polymerase (Invitrogen) and two reporter sequence-specific primers. The PCR products were fluorescently labeled by primer extension with 6-arboxyfluorescein (6-FAM) 5'-labeled reporter sequence-specific primer (2 min at 95 C, 20 s at 68 C and 10 min at 72 C) and these products were digested with 5U of HpaI (New England Biolabs) for 2h at 37 C. The fragments were purified using Qiaquick PCR columns (Qiagen), analyzed on an ABI 3130xL genetic analyzer (Applied Biosystems) with peak positions identified by using a set of X-rhodamine (ROX)-labeled MapMarker1000 molecular weight standards (BioVentures). The raw capillary electrophoresis data was processed using Attagraph software (Attagene).
SMILES,outcome,AC50
CC(C)=CCOC(=O)c1ccccc1,inactive,–
O=C(O)Cc1c[nH]c2ccccc12,inactive,–
Oc1ccc(Cl)cc1C1CCCC1,–,52 µM (active)
CC1=C(CC=O)C(C)(C)CCC1,inactive,–
CC/C=C\CC1=C(C)CCC1=O,inactive,–
O=C(O)c1nc(Cl)c(Cl)c(Cl)c1Cl,inactive,–
COc1c2occc2cc2ccc(=O)oc12,inactive,–
CCCCOC(=O)COc1ccc(Cl)cc1Cl,inactive,–
Cc1cccnc1,–,165 µM (active)
CCCCCC[C@@H](O)C/C=C\CCCCCCCC(=O)O,inactive,–
CC(=O)CCc1ccccc1,inactive,–
CCCCCCC1CCCC(=O)O1 (stereo not given),inactive,–
Cc1cc(C)c(S(=O)(=O)O)cc1N=Nc1cc(S(=O)(=O)O)c2ccccc2c1O,inactive,–
F[B-](F)(F)F,inactive,–
O=C(C1CCCCC1)N1CC(=O)N2CCc3ccccc3C2C1 (stereo not given),inactive,–
CCCCCCOC(=O)CCCCCCCC(=O)OCCCCCC,inactive,–
CN1CCCC1,inactive,–
O=[N+]([O-])c1ccccc1C(F)(F)F,inactive,–
CNC[C@H](O)[C@@H](O)[C@H](O)[C@H](O)CO,inactive,–
CCCCNC(N)=O,inactive,–

SMILES,outcome,AC50
CCC(C)(CCC(C)C)C(=O)O (stereo not given),inactive,–
CCc1cc(C(N)=S)ccn1,inactive,–
CCCOCCC,inactive,–
CN(C)Cc1cc(C(C)(C)C)c(O)c(C(C)(C)C)c1,inactive,–
CCCC(=O)OC/C=C(\C)CCC=C(C)C,inactive,–
CN(C)N=Nc1ccccc1,inactive,–
N#CCN(CC#N)CCN(CC#N)CC#N,inactive,–
C=C(C)C(=O)OCCCCCC,inactive,–
O=[N+]([O-])c1ccc2nc[nH]c2c1,inactive,–
Nc1ccc(S(=O)(=O)Nc2cnc3ccccc3n2)cc1,inactive,–
C=CN1CCCCCC1=O,inactive,–
Clc1ccc(Sc2cc(Cl)c(Cl)cc2Cl)cc1,inactive,–
CC(C)(C)NC(=O)[C@@H]1CN(Cc2cccnc2)CCN1C[C@@H](O)C[C@@H](Cc1ccccc1)C(=O)N[C@H]1c2ccccc2C[C@H]1O,inactive,–
CCCCCCCCCCCCCCCCCC[N+](C)(C)C,–,16.7 µM (active)
NC(=O)c1ccc(N)cc1,inactive,–
C[C@H]1C[C@H]2[C@@H]3CCC4=CC(=O)C=C[C@]4(C)[C@@]3(F)[C@@H](O)C[C@]2(C)[C@@]1(O)C(=O)CO,inactive,–
CC1=NN(c2cc(Cl)c(S(=O)(=O)O)cc2Cl)C(=O)C1N=Nc1ccc(S(=O)(=O)O)cc1 (stereo not given),inactive,–
c1ccc2c(c1)Oc1ccccc1S2,inactive,–
c1cc[c]([Bi]([c]2ccccc2)[c]2ccccc2)cc1,inactive,–
OCCN(CCO)c1cccc(Cl)c1,inactive,–
